Assay outcomes as filed in PubChem BioAssay.
Most compounds without a hit are left out; they make up all but 12% or so of the library.
BAZ2B block = blocks human BAZ2B; AlphaScreen BAZ2B-H3K14Ac peptide displacement; Potency, µM (highest dose often 114 µM), usual class: inhibitors; actives 4.4% (n = 360,000); further: nearly all actives have a fitted effect of over 60% in size
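In this displacement format the biotinylated H3(5-23) peptide acetylated at Lys14 serves as ligand at 50 nM, with BAZ2B at 50 nM in PBS pH 7.4 containing 0.01% Tween-20. Donor and acceptor beads are 10 ug/mL final.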
TDP1 block = inhibitors of human tyrosyl-DNA phosphodiesterase TDP1 | recombinant TDP1, AlphaScreen DNA substrate cleavage | actives 0.28% (n = 350,000) | Potency, µM (titrated, usually from 130 µM), most hits filed as inhibitors | Q9NUW8; further: nearly all actives have a fitted effect of over 40% in size
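Recombinant human Tdp1 (E. coli-expressed, 1 nM final) preincubated with compounds 15 min at room temperature, then 5'-biotin/3'-phosphotyrosine-FITC DNA substrate (15 nM final) added for 5 min. AlphaScreen beads (10 ug/ml final) added 10 min; cleavage lowers signal.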
HP1b chromo inh = inhibitors of HP1-beta chromodomain binding to methylated histone tails; actives 0.56% (n = 390,000); AlphaScreen HP1-beta / biotin-H3K9me3 peptide binding; Potency, µM (top dose mostly 114 µM), hits mostly inhibitors; further: nearly all actives have a fitted effect of over 70% in size
Target sequence (P83916 whole entry, looked up): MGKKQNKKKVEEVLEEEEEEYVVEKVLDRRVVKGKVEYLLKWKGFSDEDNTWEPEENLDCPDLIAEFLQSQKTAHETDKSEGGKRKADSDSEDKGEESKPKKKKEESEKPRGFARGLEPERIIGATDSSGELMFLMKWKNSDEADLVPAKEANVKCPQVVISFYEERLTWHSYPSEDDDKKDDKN
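HP1-beta protein (50 nM final) preincubated 30 min at room temperature with biotinylated H3(1-18)K9me3 peptide (50 nM) in PBS pH 7.4, 0.01% Tween-20, then compound added for 30 min. AlphaScreen streptavidin donor/nickel chelate acceptor beads (10 ug/mL final), 30 min dark, luminescence read.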
JMJD2A Tudor = blocks the human JMJD2A Tudor domain | O75164 | AlphaScreen JMJD2A-Tudor / H3K4me3 peptide binding | Potency, µM (top dose mostly 114 µM), most hits filed as inhibitors | actives 4.4% (n = 390,000); further: nearly all actives have a fitted effect of over 50% in size
Sfp PPTase inh = inhibitors of Bacillus subtilis Sfp phosphopantetheinyl transferase; Potency, µM, hits mostly inhibitors; actives 3.5% (n = 310,000); Biochemical Sfp PPTase activity, qHTS; AID 1490;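 further: the enzyme is Sfp with the accession as filed and its product quenches rhodamine fluorescence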
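Fluorescence-quenching assay: 15 nM Sfp-PPTase preincubated 15 min at room temperature with compound, then 5 uM rhodamine-CoA and 12.5 uM BHQ-2-labelled YbbR peptide added. Fluorescence (ex 525/em 598 nm) read at start and after 30 min; difference gives rate.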
G9a block = blocks human histone lysine methyltransferase G9a. Q96KQ7. G9a H3K9 monomethylation, AlphaScreen, 2 h. Potency, µM (titrated, usually from 102 µM), usual class: inhibitors. actives 8.8% (n = 350,000). AID 504332; further: nearly all actives have a fitted effect of over 75% in size
Target sequence (Q96KQ7 913-1193 limits assumed): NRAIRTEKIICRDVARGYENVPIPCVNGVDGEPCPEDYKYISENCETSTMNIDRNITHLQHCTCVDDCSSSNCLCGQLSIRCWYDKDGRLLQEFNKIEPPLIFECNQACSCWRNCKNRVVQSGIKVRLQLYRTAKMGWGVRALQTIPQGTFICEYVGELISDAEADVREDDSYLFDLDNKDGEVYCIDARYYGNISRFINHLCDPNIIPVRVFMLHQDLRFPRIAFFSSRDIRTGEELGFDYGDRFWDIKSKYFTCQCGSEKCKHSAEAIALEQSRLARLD
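Chemiluminescent proximity detection of H3K9 monomethylation, read after 10 min bead incubation in the dark. Reaction: 20 nM G9a, 500 nM biotin-H3K9 peptide, 20 uM SAM cofactor, 2 h, room temperature, following 15 min enzyme-compound preincubation.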
Numbers stand for hits; n = inactive; u = inconclusive; x = not tested or not shown; [ ] = remark or other dose. The call rests on the fitted dose curve; in most records, active means well fitted curve in the direction sought with a large enough effect; inconclusive means small, poorly fitted or top-dose-only effect, or another doubt; inactive means no such curve, though single readings can be large; an effect the other way counts as inactive or inconclusive.

SMILES	BAZ2B block	TDP1 block	HP1b chromo inh	JMJD2A Tudor	Sfp PPTase inh	G9a block
Cc1ccc(C(=O)N/C(=C\c2ccc(Cl)cc2)C(=O)NC2CCCCC2)cc1	n	n[12.3 µM]	n	n	x	n
Cc1cc(C)c(C)c(S(=O)(=O)N2CCC(C(=O)NCc3ccco3)CC2)c1C	u	n	n	n	x	n[12.7 µM]
CCOc1ccc(CC(=O)NNC(=O)/C=C/C(=O)O)cc1	n	n	n	n	u	32µM
NC(=O)NC(=O)CC1S/C(=N/N=C2\CSC(=O)N2)NC1=O (stereo not given)	3.2µM	n	n	8.9µM	11µM	0.79µM
CNC(=O)CSc1nnc(COc2ccc([N+](=O)[O-])cc2)n1C	56µM	n	n	n	n	n
Cc1cc(C)n(Cc2ccccc2Cl)n1	n	n	n	n	n	n
CC(=O)c1ccc(NC(=O)CCc2nnc3ccc(N4CCCC4)nn23)cc1	n	n	n	n	n	n
COc1cc(C(=S)N2CCCC2)ccc1O	n	n	n	n	u	14.1µM
Clc1ccccc1-c1nnc(-c2ccccc2CNc2ccc(Br)cc2)o1	n	n	n	n	x	n
Cc1[nH]c2ccccc2c1/C=N/Nc1nc(N2CCCCC2)nc(N2CCCCC2)n1	n	n	n	n	n	u
CN1CC[C@@]2(CCCN(C(=O)c3cccc(F)c3)C2)C1	x	x	x	x	n	n[12.7 µM]
COc1cc(/C=C(\C#N)C(=O)c2c(C)[nH]c3ccccc23)cc(OC)c1OC	n	n	u	28µM	n	45µM
Cc1cccc(OCCNc2cc(N3CCOCC3)ccc2[N+](=O)[O-])c1	u	n	n	u	n	10µM
O=C(N/N=C/C=C/c1ccccc1[N+](=O)[O-])c1cc(-c2ccccc2)n[nH]1	u	n	n	n	u	u
Cc1ccc(NC(=O)COC(=O)CCC2CCCC2)c(Br)c1	n	56.2µM	n	n	x	n[12.7 µM]
O=C(C=Cc1ccco1)c1ccc2ccccc2c1	x	x	u	n	x	x
CCCC(C)C(=O)OCC(=O)Nc1ccc(Br)cc1 (stereo not given)	n	n	x	x	n	32µM
CCc1c(C(C)S(=O)(=O)c2ccccc2)[nH]c(=O)n1CC (stereo not given)	n	n	n	u	50µM	3.5µM
Cc1ccc2[nH]c(C)c(CC(=O)NCc3ccccc3)c2c1	n	n	n	u	n	n
Cc1c2ccccc2cc(Cc2ccccc2)[n+]1C	n	n	n	n	n	28µM
C=CCOc1cccc(C2C(C(=O)c3ccc(C)o3)=C(O)C(=O)N2CCN(C)C)c1 (stereo not given)	n	n	n	u	n	45µM
COc1cc2c(cc1OC)C(c1ccc(-c3cc(Cl)ccc3Cl)o1)=NCC2	u	n	n	u	u	u
Cc1cc(=O)[nH]c(-n2[nH]c(C)cc2=O)n1	11µM	n	n	45µM	22µM	n[0.0925 µM]
CC(C)CC(=O)Nc1ccc(S(=O)(=O)N2CCCC2)cc1	n	x	n	n	n	n
CNC(=S)NNC(=O)CCn1nc(C)c(Br)c1C	n	n	n	n	n	n
SMILES	BAZ2B block	TDP1 block	HP1b chromo inh	JMJD2A Tudor	Sfp PPTase inh	G9a block
COc1ccc(NC(=S)N2CCc3ccccc32)cc1OC	u	n	n	n	n	50.1µM
CCOC(=O)CCCCC1C(CCCC(=O)OCC)C=NN1C (stereo not given)	x	x	n	n	x	x
COc1ccc(CN2CCSCC2)c(OC)c1C	79µM	x	u	4µM	n	10µM
COc1cc(OC)c(C2CC(=O)N3CN(c4ccc(C)cc4)CSC3=C2C#N)cc1OC (stereo not given)	u	n	u	4.5µM	5µM	n[2.33 µM]
CC(=O)Nc1ccc(S(=O)(=O)NCCC(=O)OCC(=O)N2CCN(C(=O)c3ccco3)CC2)cc1	50µM	40µM	n	n	n	x
C/C(CC1CC(COCCC(C)C)OC1=O)=N\NC(N)=S (stereo not given)	u	n	n	u	79µM	n[0.501 µM]
COc1cc(/C=N/n2cnn(Cc3ccccc3Cl)c2=S)cc(OC)c1OC	n	n	n	n	u	31.6µM
CCc1ccc2c(c1)C(=O)c1ccccc1C2=O	u	n	u	u	n	u
Cn1cc(CC(=O)NCCCN2CCCC2=O)c2ccccc21	n	n	n	n	n	n
Cc1ccc(-c2nnc(NC(=O)C3=COCCO3)o2)c(C)c1	u	n	n	n	x	n
COc1ccc(N2CCN(C(=O)c3ccc(Br)o3)CC2)cc1	u	n	n	n	n	u
COc1ccc(N2CCN(C(=O)COC(=O)CCc3ccccc3OC)CC2)cc1	n	x	n	n	x	11µM
Cc1ccc(C(=O)N/C(=C/c2ccc(N(C)C)cc2)C(=O)NCC2CCCO2)cc1 (stereo not given)	n	n	n	n	n	28.2µM
O=C(Nc1ccc(F)cc1)c1ccc(-n2cncn2)c([N+](=O)[O-])c1	n	n	n	n	n	u
O=C(Cc1ccccc1)NNc1ccc2ccccc2c1	n	n	n	n	n	u
Cc1cc(C)nc(N2CCCC(C(=O)Nc3ccc(F)cc3)C2)n1 (stereo not given)	n	n	n	n	n	n
Cc1[nH]n(-c2ccccc2)c(=O)c1/C=N/NC(=O)C(C)C	31.6µM	n	n	79.4µM	n	n
COc1cc2[nH]c(=S)nc(NCc3ccccn3)c2cc1OC	n	n	n	n	n	50µM
O=S(=O)(c1ccc(OCc2nc3ccccc3s2)c(Cl)c1)N1CCOCC1	n	n	n	n[11.4 µM]	n	50µM
Cc1ccc(C(=O)Nc2ccc(Cl)cn2)cc1	n	n	n	n	n	n
COc1ccc(CNC(C)C2COc3ccccc3O2)c(OC)c1 (stereo not given)	50.1µM	n	u	3.55µM	n	10µM
COc1ccc(C(=O)NC(=S)Nc2ccc(CN3CCOCC3)cc2)cc1Br	u	n	n	u	n	45µM
